PubChem BioAssay (Tox21)
Inconclusive results are not listed. Calls of active or inactive are those of the source. Calls come from the whole dose curve.

Test: cAMP Responsive Elements (CRE) small molecule agonists, cell-based qHTS assay (AID 1963590)
Settings: CRE-bla HEK293T, beta-lactamase FRET ratio, 3 h; series mostly up to 92.4 µM; activation: at the top concentration
Source text: U.S. Tox21 Program National Center for Advancing Translational Sciences [NCATS] Division of Preclinical Innovation [DPI] U.S. Environmental Protection Agency [EPA] National Institutes of Environmental Health Sciences [NIEHS] National Toxicology Program [NTP] U.S. Food and Drug Administration [FDA] Tox21 Assay Overview: CREB (cyclic-AMP Responsive Element Binding Protein) is a cellular transcription factor. It binds to certain DNA sequences called cAMP Responsive Elements (CRE) and regulates the transcription of the genes. […] This cell line can be used to find agonists/antagonists of the cyclic AMP signaling pathway. The activation of the report gene under culture conditions can be detected by fluorescence intensity. This cell line has been used to screen the Tox21 10K compound library to identify agonists that induce oxidative stress.
Tox21 Assay Protocol Summary: CRE-bla Hek 293T cells were suspended in assay medium (DMEM containing 10% dialyzed FBS, 0.1 mM NEAA, 1 mM sodium pyruvate and 25 mM HEPES) and dispensed at 2,000 cells/5 uL /well into 1536-well black wall/clear bottom plates using a Multidrop Combi (ThermoFisher Scientific, Waltham, MA) dispenser. After the assay plates were incubated at 37 C/5% CO2 for 18 hrs, 23 nL of compounds dissolved in DMSO, positive controls or DMSO only was transferred to the assay plate by a pintool workstation (Kalypsys, San Diego, CA). After the plates were incubated at 37 C/5% CO2 for 3 hrs, 1 uL of LiveBLAzer B/G FRET substrate (Invitrogen, Carlsbad, CA) was added to each well using Bioraptr Flying Reagent Dispenser (FRD, Aurora Discovery, San Diego, CA). The plates were incubated at room temperature for 2 h.
% is set by controls: 0 for no effect and ±100 for the full control effect.

| Compound | activation |
| --- | --- |
| CCCCCCC(O)CO (stereo not given) | 0.0435% (inactive) |
| O=C1C(CCS(=O)c2ccccc2)C(=O)N(c2ccccc2)N1c1ccccc1 (stereo not given) | -3.04% [at 42.5 µM] (inactive) |
| Oc1cccc2cc3cccc(O)c3c(O)c12 | 0.462% (inactive) |
| C[C@@H]1O[C@@H](O[C@@H]2[C@@H](O)[C@H](OCCc3ccc(O)c(O)c3)O[C@H](CO[C@@H]3O[C@H](CO)[C@@H](O)[C@H](O)[C@H]3O)[C@H]2OC(=O)/C=C/c2ccc(O)c(O)c2)[C@H](O)[C@H](O)[C@H]1O | -0.859% (inactive) |
| CCOC(=O)c1c(N)sc2c1CCN(Cc1ccccc1)C2 | 2.67% [at 42.5 µM] (inactive) |
| Oc1ccccc1Cc1ccccc1O | 2.2% (inactive) |
| COCCC(=O)OC | -0.192% (inactive) |
| Cc1cc(N)c2cc(NC(=O)Nc3ccc4nc(C)cc(N)c4c3)ccc2n1 | 7.04% [at 42.5 µM] (inactive) |
| CN1CCC(=C2c3ccccc3CC(=O)c3sccc32)CC1 | -0.096% [at 42.5 µM] (inactive) |
| CCOc1nc2cccc(C(=O)O)c2n1Cc1ccc(-c2ccccc2-c2nn[nH]n2)cc1 | -0.157% [at 42.5 µM] (inactive) |
| COc1ccc2nc(SCc3ncc(C)c(OC)c3C)[nH]c2c1 | 2.31% [at 42.5 µM] (inactive) |
| CC(C)(Oc1ccc(Cl)cc1)C(=O)OCCCOC(=O)C(C)(C)Oc1ccc(Cl)cc1 | 1.03% [at 42.5 µM] (inactive) |
| CN(C)[C@@H]1C(=O)C(C(=O)NCN2CCCC2)=C(O)[C@@]2(O)C(=O)C3=C(O)c4c(O)cccc4[C@@](C)(O)C3C[C@@H]12 (stereo not given in full) | 0.193% [at 42.5 µM] (inactive) |
| CC(C)(O)CCCC1=CCC(C=O)CC1 (stereo not given) | 0.21% (inactive) |
| CC(C(=O)O)c1ccc2c(c1)CC(=O)c1ccccc1S2 (stereo not given) | -1.18% [at 42.5 µM] (inactive) |
| CCCCCCCCCCCCCCCC/C=C/C1CC(=O)OC1=O (stereo not given) | -0.542% [at 42.5 µM] (inactive) |
| CC1=CCC2C(C1)C2(C)C (stereo not given) | -0.864% (inactive) |
| Cc1nc2ccccn2c(=O)c1CCN1CCC(C(=O)c2ccc(F)cc2)CC1 | 0.716% [at 42.5 µM] (inactive) |
| O=C(CCBr)N1CCN(C(=O)CCBr)CC1 | 0.669% [at 42.5 µM] (inactive) |
| CC(C)(C)N | -0.536% (inactive) |

| Compound | activation |
| --- | --- |
| CN(C)C/C=C(/c1ccc(Br)cc1)c1cccnc1 | 0.196% [at 42.5 µM] (inactive) |
| Nc1cc(C(=O)O)c(O)c(S(=O)(=O)O)c1 | -0.66% (inactive) |
| Clc1ccnc(Cl)n1 | -0.605% (inactive) |
| CC(C)(C)N(CCO)CCO | 0.119% (inactive) |
| CCCCCCCCCCCl | 0.116% (inactive) |
| CCOC(=O)C1=NN(c2ccc(Cl)cc2Cl)C(C)(C(=O)OCC)C1 (stereo not given) | 7.06% (inactive) |
| CC1=NS(=O)(=O)c2cc(Cl)ccc2N1 | -1.42% [at 42.5 µM] (inactive) |
| COC(C)OC | 0.0545% (inactive) |
| OC1(c2ccccc2)CCNCC1 | 0.0708% [at 42.5 µM] (inactive) |
| O=Cc1c2ccccc2c(Cl)c2ccccc12 | 1.36% [at 42.5 µM] (inactive) |
| S=C(SSSSSSC(=S)N1CCCCC1)N1CCCCC1 | -0.287% [at 19 µM] (inactive) |
| CC(=O)c1c(C)cc(C(C)(C)C)cc1C | -0.487% (inactive) |
| CCCCCCCCN | -0.0477% (inactive) |
| O=Cc1c(Cl)cccc1Cl | 0.0085% (inactive) |
| CCOC(=O)c1ncn2c1CN(C)C(=O)c1cc(F)ccc1-2 | 0.0621% [at 42.5 µM] (inactive) |
| O=c1cccccc1O | 0.902% (inactive) |
| Cc1c(N=C=O)cccc1N=C=O | 0.296% (inactive) |
| c1ccc(CCNc2nc(-c3ccccc3)cs2)cc1 | -0.0414% [at 42.5 µM] (inactive) |
| Cc1ccccc1C(=O)O | 0.515% (inactive) |
| CC(C)(C)C1(CCc2ccc(Cl)cc2)CO1 (stereo not given) | 0.188% (inactive) |
